High-throughput results from PubChem.
KB-3-1 tox = qHTS assay for MDR1-selective chemotherapeutics: Primary screen using the parental adenocarcinoma cell KB-3-1; KB-3-1 viability, CellTiter-Glo ATP luminescence, 72 h; Potency, µM (highest dose often 46.1 µM), hits mostly cytotoxic; 1.4% of 400,000 active; further: potency means the concentration at half of the fitted maximal effect; nearly all actives have a fitted effect of over 60% in size
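Viability of parental KB-3-1 cells, measured by CellTiter-Glo luminescence, followed a 72 h incubation at 37 °C with pinned compounds in phenol-red-free DMEM containing 10% FBS.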
HT1080NT lethal = qHTS for induction of synthetic lethality in tumor cells producing 2HG: qHTS for the HT-1080-NT fibrosarcoma cell line; HT-1080-NT fibrosarcoma viability, CellTiter-Glo ATP luminescence, 48 h; Potency, µM (doses to about 46.1 µM), for the others: top-dose activity, negative = less viability, actives largely listed as cytotoxic; 1.6% of 360,000 active;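 further: NT is the 2HG producing partner of a matched IDH1 knockdown line; potency means the concentration at half of the fitted maximal effect; 0% = DMSO-treated cells and -100% = media-only wells without cells; nearly all actives have a fitted effect of over 55% in size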
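Toxicity toward the 2HG-producing NT line was scored as %Activity, normalised to DMSO and no-cell wells, from CellTiter-Glo luminescence after 48 hours' treatment.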
KB-V1 MDR tox = qHTS assay for MDR1-selective chemotherapeutics: Primary screen using the drug-selected MDR subline cells KB-V1; KB-V1 MDR cells viability, CellTiter-Glo, 72 h; Potency, µM (doses to about 46.1 µM), usual class: cytotoxic; 3.4% of 400,000 active; further: potency means the concentration at half of the fitted maximal effect; nearly all actives have a fitted effect of over 60% in size
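Cells of the MDR subline KB-V1 are plated, dosed with compound at multiple concentrations, and incubated 72 h at 37 degrees C; CellTiter-Glo is then added and luminescence read after 10 min.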
HT1080 IDH1KD tx = qHTS for induction of synthetic lethality in tumor cells producing 2HG: qHTS for the HT-1080-IDH1KD cell line; HT-1080 IDH1 knockdown viability, ATP luminescence, 48 h; Potency, µM (titrated, usually from 46.1 µM), for inactives: at the highest dose activity, negative = toxicity, usual class: cytotoxic; 2% of 360,000 active;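 further: potency means the concentration at half of the fitted maximal effect; 0% = DMSO wells and -100% = cell-free medium wells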
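CellTiter-Glo luminescence after 48 h compound exposure at 37 degrees C of IDH1-knockdown HT-1080 cells in 5% FBS RPMI. %Activity scaled between DMSO wells and cell-free media wells, with curves fitted and assigned curve classes.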
IL-1B inflam inh = qHTS for Inhibitors of Inflammasome Signaling: IL-1-beta AlphaLISA Primary Screen; 4.7% of 360,000 active; activity change, % at 57.5 µM; THP-1 LPS/ATP IL-1B secretion, AlphaLISA, 16 h; hits give low values; AID 743279, 2014; in the data active means activity change below about -50%; inconclusive means mostly about -30% to -49%
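Secreted IL-1B measured by AlphaLISA bead assay after 16 h compound exposure of THP-1 cells; compounds (final up to 57.5 uM) added 1 h before LPS (250 ng/mL) and ATP (1.25 mM) stimulation; lower signal means less secretion.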
An asterisk follows results filed as active; i = inactive; ? = inconclusive; . = not tested or not shown. A selection: hits, their analogues and other compounds. The true share with any hit is near 8.8%. Unless noted, the call rests on the fitted dose curve; in most records, active means well fitted curve in the direction sought with a large enough effect; inconclusive means small, poorly fitted or top-dose-only effect, or another doubt; inactive means no such curve, though single readings can be large; an effect the other way counts as inactive or inconclusive. Unless noted, on the % scale 0 is the no-effect control and ±100 the full control effect.

SMILES	KB-3-1 tox	HT1080NT lethal	KB-V1 MDR tox	HT1080 IDH1KD tx	IL-1B inflam inh
O=C(CN1CCCC1)Nc1c2c(nc3ccccc13)N(Cc1ccccc1)CC2	i	?	23.1µM*	?	-6.2
COCCCNCCOc1ccc(C(C)(C)c2ccccc2)cc1	i	?	i	?	-67.8*
O=C(CSc1nnc(COc2ccccc2)o1)N1CCCCC1	i	17.1%	i	12.3%	-12.0
CCc1c(-c2ccccc2)nc2sc3c(c2c1N)CCCC3	?	0.7%	?	-22.2%	-83.5*
CCCOc1ccc(/C=N/Nc2ccccc2[N+](=O)[O-])c(O)c1	?	-28.7%	?	?	-7.5
Cc1ccc(NC(=O)CN(C)CC(=O)Nc2ccc(F)c(Cl)c2)cc1	i	5.6%	i	-9.3%	-29.4
CN(C)c1ccc(N=c2sc3ccccc3n2C)cc1	i	-19.8%	i	-7.6%	-50.8*
COc1ccc(NC(=O)COc2ccc(-n3cnnn3)cc2)cc1OC	i	2.4%	i	1.7%	-17.9
Cc1cccc(Oc2ccccc2NC(=O)CSCC(=O)Nc2cc(C)on2)c1	?	-11.0%	7.31µM*	-25.3%	3.3
Cc1cc(C(=O)Nc2ccc(N3CCOCC3)c3nonc23)ccc1[N+](=O)[O-]	i	-18.0%	i	-12.5%	-8.3
Cc1[nH]n(-c2ccccc2)c(=O)c1C=NCc1ccncc1	i	-12.8%	i	-13.8%	14.1
C=C(C)Cn1c2ccc(NC(=O)CCOCC)cc2c(=O)n1C	i	?	i	25.6%	19.7
CC(C)(C)c1nnc2sc(SCC(=O)c3ccccc3)nn2c1=O	i	6.7%	i	13.7%	-13.1
CCc1ccc(NC(=O)CSc2nc(-c3ccccc3Cl)nc3c2Cc2c(CO)cnc(C)c2O3)cc1	i	.	i	.	.
COc1cccc(C(=O)NNC(=S)NC2CCCCC2)c1	i	0.5%	23.1µM*	0.3%	-6.5
COc1ccc(CNC(=O)c2ccc(-c3c(C)noc3C)c3ccoc23)cc1OC	i	1.5%	?	-8.8%	86.6
CN(C)CCCN(C(=O)CCc1ccccc1)c1nc2ccc(F)cc2s1	i	-4.9%	i	-3.5%	-17.8
COc1ccc(C(C(=O)NCc2ccccc2)n2c(=O)c(-c3ccco3)nc3ccccc32)cc1 (stereo not drawn)	?	?	?	20.6µM*	-0.4
CCOC(=O)c1sc(NC(=O)CSc2ncn(-c3ccccc3)n2)nc1C	i	-10.8%	i	-1.9%	10.4
O=C(c1ccc(-c2cccc(C(F)(F)F)c2)o1)N1CCCCCCC1	i	10.7%	?	0.3%	-4.8
CC[n+]1ccccc1/C=C1\Sc2ccc(C)cc2N1C	?	23.1µM*	i	9.2µM*	-77.5*
CNC(=O)/C(C#N)=C/c1c(N2CCN(c3cccc(Cl)c3)CC2)nc2c(C)cccn2c1=O	i	15.2%	i	0.3%	-66.3*
COc1ccc(S(=O)(=O)NCc2ccccn2)cc1Br	i	5.2%	i	8.4%	-11.9
CCN(CC)c1ccc2cc(C(=O)c3cccs3)c(=O)oc2c1	i	-0.8%	?	-3.9%	-52.0*
CCOC1=C2[C@H](c3ccccc3)N(S(=O)(=O)c3ccc(C)cc3)[C@H](C(C)C)[C@H]2n2c(=O)n(-c3ccccc3)c(=O)n2C1	i	6.6%	i	7.3%	5.2
Cc1cc(C)n(-c2cccc(Cl)c2)c(=O)c1C#N	i	4.8%	i	5.4%	12.2
Cn1c(=S)[nH]c(=O)c2ncc(=O)[nH]c21	i	12.4%	i	16.5%	-1.3
